Test results reported in PubChem BioAssay AID540259 (Broad Institute, 2011).
Measured potencies and affinities stand elsewhere. Active and inactive are the calls of the source.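 Rule for the calls: active = cell killing, meaning signal decrease, with fitted half-maximal dose at or below ten times the top valid tested dose; inconclusive = poor fit, or flat curve with 30 to 70% signal loss; inactive = the rest.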

Assay: ATP-based viability loss in HeLa cells – cell-based, CellTiter-Glo luminescence, cherry-pick samples, cytotoxicity control for MITF activator project, dose response (AID 540259);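 note: 0% = DMSO neutral control and -100% = mitoxantrone positive control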
Details: 24 h; series mostly up to 35 µM; activity change, negative = cytotoxicity: at the top concentration

SMILES	activity change, negative = cytotoxicity
COc1ccc(N=C(C)c2sc3ccccc3c2O)cc1	0.743% (inactive)
CCS(=O)(=O)Nc1ccc(C(=O)NCCSc2ccccc2)cc1	-0.036% (inactive)
C/C(=N\O)c1ccc(N2C(=O)C3CC=C(Cl)CC3C2=O)cc1 (stereo unspecified)	12.3% [at 11 µM] (inactive)
Nc1ccc(Oc2cc(N)cc(Oc3ccccc3)c2)cc1	9.55% (inactive)
Cc1cc(C)c(NN=c2c(=O)c3ccccc3c2=O)c(C)c1	4.61% (inactive)
O=C(N/N=C/c1ccc(OC(=O)c2ccccc2Cl)cc1)c1ccccn1	-9.83% (inactive)
Cc1ccn2cc(-c3cccc(NS(C)(=O)=O)c3)nc2c1	0.194% (inactive)
O=C(Nc1ccc(F)cc1Cl)c1ccc2c(=O)n3c(nc2c1)CCC3	13.9% (inactive)
c1ccc(-c2noc(CCC3CCCC3)n2)cc1	-0.086% (inactive)
COc1ccc(NC(=S)c2ccccc2)cc1	2.2% (inactive)
CCN(CC)c1ccc(-c2nc3cnccc3n2C)cc1	-9.89% (inactive)
Cc1noc(N)c1C(=O)Nc1ccc(C(C)(C)C)cc1	-8.76% (inactive)
COc1ccc(-c2csc(N(C)C(=O)c3cccs3)n2)cc1	-2.71% (inactive)
COc1ccccc1Nc1nc(C)cs1	25.3% (inactive)
CCc1nc2oc3ccccc3c(=O)c2cc1C(=O)OC	-3.48% (inactive)
CC(C)CNC(=O)C1CCN(Cc2ccc(OCc3ccccc3)cc2)CC1	-2.62% (inactive)
CCC(=O)Nc1sc(C(=O)Nc2ccccc2F)c(C)c1C(=O)OC	1.28% (inactive)
COCc1nn2c(N)c(-c3ccccc3)cnc2c1-c1ccccc1	6.09% (inactive)

SMILES	activity change, negative = cytotoxicity
FC(F)(F)c1cnc(-c2cnc(-c3cccnc3)nc2)c(Cl)c1	12.4% (inactive)
Cc1ccc(CNc2ccc3c(c2)ncn3C(C)C)cc1	-10.8% (inactive)
Cc1cccc(C(=O)Nc2ccn(C)n2)c1	14.6% (inactive)
COc1ccc2cc(C(=O)NCCc3ccccc3)[nH]c2c1	8.17% (inactive)
Oc1oc(-c2ccccc2)nc1C=NCc1ccccc1	4.32% (inactive)
O=C(c1nnc(-c2ccc(Cl)cc2)o1)C1CCCC1	10.8% (inactive)
N#C/C(C(=O)N1CCCCC1)=C1\Nc2ccccc2S1	9.85% (inactive)
O=C(Cc1ccccn1)c1ccc(Cl)cc1	-13.2% (inactive)
CC(C)(C)N1C(=O)c2ccc(C(=O)Nc3nccs3)cc2C1=O	12.9% (inactive)
c1ccc(CSCc2cn3ccsc3n2)cc1	4.42% (inactive)
Cc1cc(NC(=O)c2ccc(Cl)cc2)no1	-10.9% (inactive)
CC(C)(C)C(=O)c1sc(Nc2ccccc2)nc1N	-9.38% (inactive)
CCN1CCN(c2ccc(NC(=O)c3cccc(F)c3)cc2Cl)CC1	4.94% (inactive)
Clc1ccc(-n2nnc(-c3cccnc3Cl)n2)cn1	5.34% (inactive)
Cc1cccc(NC(=O)c2sc3nc(N)c(C#N)cc3c2N)c1	-3.44% (inactive)
O=C(Nc1ccc2ccccc2c1)c1cc(F)c(F)cc1Cl	-2.11% (inactive)
O=c1[nH]c(COc2ccccc2)nc2ccccc12	8.05% (inactive)
Cc1ccc(-c2nn(-c3ccccc3)cc2/C=N/O)cc1	27.1% [at 11 µM] (inactive)
